{"source": "PubChem BioAssay AID602409", "about": "(Sanford-Burnham Center for Chemical Genomics, 2012)", "target": "C-X-C chemokine receptor type 6 (Homo sapiens) (UniProt O00574)", "sequence (O00574 whole entry, looked up, the tested form may be a part)": "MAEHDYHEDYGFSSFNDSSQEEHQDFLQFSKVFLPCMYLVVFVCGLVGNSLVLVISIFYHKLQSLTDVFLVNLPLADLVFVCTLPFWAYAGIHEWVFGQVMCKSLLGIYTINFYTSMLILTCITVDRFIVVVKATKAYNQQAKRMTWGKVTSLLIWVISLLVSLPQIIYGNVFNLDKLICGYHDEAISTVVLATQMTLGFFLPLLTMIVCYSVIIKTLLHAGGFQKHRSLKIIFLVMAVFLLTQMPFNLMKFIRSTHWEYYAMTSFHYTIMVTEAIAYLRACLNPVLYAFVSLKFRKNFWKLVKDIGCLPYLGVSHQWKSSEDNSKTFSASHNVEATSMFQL", "assay": "CXCR6 receptor antagonists, confirmation, cell-based, single concentration, beta-arrestin, luminescence (AID 602409);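 note: receptor stimulated with 10 nM CXCL16 agonist; beta-galactosidase fragment complementation upon beta-arrestin recruitment to receptor; plate controls were CXCL16 plus DMSO for no effect and DMSO without CXCL16 for full effect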", "conditions": "CHO-K1 CXCR6 PathHunter beta-arrestin, at 20 µM, active compounds read high", "note": "The other results are listed elsewhere or left out. Activity calls are given as the source filed them.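 Rule for the calls: active = mean inhibition over four retests above 40%; inactive = the rest.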", "data": [{"smiles": "CC(=O)OC1C2(CC3N4C(=O)C5(CO)SSC4(CC31O)C(=O)N5C)OC(C)C(C)(C)C2=O", "note": "(stereo unspecified)", "values": [{"measurement": "inhibition", "result": "68.1% (active)"}]}]}
